Bioassay records (PubChem)
Compounds with a hit are over-represented: about 2.4% of the library has one in this group of screens.
Jurkat autofluor: compound autofluorescence on Jurkat cells, primary screen, artefact control for VLA-4 allosteric ligand project, cell-based, flow cytometry; AID 576, 2007; fluorescence ratio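 (tested at 10 µM compound in the well)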; active compounds read high; 1 = vehicle-only cell background; 24,000 tested, 0.61% active;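 active = fluorescence ratio above 2.44, which is 1 plus 3 SD of all ratios; inconclusive = signal too bright to measure linearly, ratio around 10 or more; inactive = fluorescence ratio below 2.44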;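 also: green fluorescence of cells measured with 488 nm excitation and 530 nm emission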
VLA-4 agonist: enhancers of LDV-FITC binding to VLA-4 integrin, primary screen, Jurkat cells, flow cytometry; Integrin alpha-4 (Homo sapiens), P13612; 24,000 tested, under 10 active; activation, % at 10 µM (by protocol); AID 528, 2006;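 active = fluorescent ligand binding to cells raised by more than 40% of the manganese-induced maximum; inconclusive = compound's own fluorescence above 85% of the ligand control signal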;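 also: 0% = ligand binding without compound and 100% = manganese-stimulated maximal binding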
VLA-4 antagonist: inhibitors of LDV-FITC binding to Mn2+-activated VLA-4, primary screen, Jurkat cells; LDV-FITC binding with Mn2+, flow cytometry; 100% = Mn2+-driven binding gain fully reversed; inhibition, % at 10 µM (by protocol); 24,000 tested, 0.2% active; AID 529, 2006;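 active = inhibition above 50%; inconclusive = compound itself fluorescent, judged against control cell fluorescence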;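 also: 0% = Mn2+ stimulated cells lacking compound and 100% = ligand binding without Mn2+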
Prostate diff: activators of LNCaP prostate cell differentiation, primary screen, flow cytometry side scatter; 4 d; side scatter shift, % at 10 µM; 24,000 tested, 0.56% active; AID 795, 2007;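 active = side scatter shift above 30%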;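 also: androgen-responsive LNCaP prostate cancer cells in charcoal-stripped serum medium; percent of cells past a gate set so DMSO wells show 10% shift; higher shift means more granular cells and more differentiation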
FPR binder: human FPR ligands by binding competition, primary screen, cell-based, FPRL1 counter-screen, flow cytometry; fMet-Leu-Phe receptor (Homo sapiens), P21462; FPR-expressing cells, fluorescent ligand binding; inhibition, % (no concentration beside the values); 24,000 tested, 0.74% active; AID 440, 2006;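 also: 0% = buffer wells and 100% = receptor blocker peptide wells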
Target sequence (P21462 whole entry, looked up): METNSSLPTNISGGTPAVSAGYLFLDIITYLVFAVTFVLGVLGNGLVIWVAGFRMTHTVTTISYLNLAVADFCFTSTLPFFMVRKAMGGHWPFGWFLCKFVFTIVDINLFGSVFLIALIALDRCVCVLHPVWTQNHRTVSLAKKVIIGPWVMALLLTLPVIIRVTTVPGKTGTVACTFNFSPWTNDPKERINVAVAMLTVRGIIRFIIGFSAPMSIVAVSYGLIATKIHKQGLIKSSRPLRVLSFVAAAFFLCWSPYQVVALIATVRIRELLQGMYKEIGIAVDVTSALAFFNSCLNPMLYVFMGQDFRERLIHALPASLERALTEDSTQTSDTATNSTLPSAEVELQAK
FPRL1 ligand: human FPRL1 ligands by binding competition, primary screen, cell-based, FPR counter-screen, flow cytometry; N-formyl peptide receptor 2 (Homo sapiens), P25090; FPRL1-expressing cells, fluorescent ligand binding inhibition; AID 441, 2006; inhibition, % (concentration not given with the values); 24,000 tested, 0.3% active;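 also: 0% = buffer alone and 100% = receptor blocker peptide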
Active calls of the source: *; ? = inconclusive; . = not tested or not shown. Rule as the data show it, unless noted: active = inhibition above about 30%; inconclusive = no clear call, values can overlap the other calls; inactive = below that.

SMILES	Jurkat autofluor	VLA-4 agonist	VLA-4 antagonist	Prostate diff	FPR binder	FPRL1 ligand
O=C(Cn1c(=O)oc2cc(S(=O)(=O)N3CCc4ccccc43)ccc21)N1CCCCC1	1.18	?	?	13.0	-1.5	1.3
COc1cc2c(cc1OC)C(C)N(C(=O)c1cc3n(n1)C(C(F)(F)F)CC(c1ccco1)N3)CC2 (stereo unspecified)	1.01	-14.0	12.0	2.0	-5.5	-4.6
Cc1ccc(C2/C(=C(/O)c3ccccc3)C(=O)C(=O)N2CCN2CCOCC2)o1 (stereo unspecified)	.	.	.	.	-4.7	0.1
O=C1CC(c2ccc(S(=O)(=O)N3CCN(c4ccccc4)CC3)cc2)CN1 (stereo unspecified)	1.06	4.5	-22.5	3.0	-4.4	9.9
Cc1nc2ccc(F)cc2cc1C(=O)NCC1CCCO1 (stereo unspecified)	3.42*	?	?	8.0	-4.3	-4.5
COc1ccc(-c2cn3cccnc3n2)cc1NC(=O)c1ccc(Br)o1	1.09	-1.0	1.0	7.0	3.0	10.4
CCCC(=O)Nc1cc(-c2cn3cccnc3n2)ccc1OC	1.06	4.0	-18.0	10.0	-1.4	47.3*
COc1ccc(OC)c(NC(=O)[C@H]2CC=CC[C@H]2C(=O)O)c1	0.9	2.0	-2.0	12.0	3.1	3.4
COc1ccc(NC(=O)CSc2ccccn2)cc1OC	1.03	-2.0	2.5	10.0	-20.4	-0.8
CCN1CCCC1CNC(=O)C1CCN(Cc2nc(-c3cccc(Br)c3)oc2C)CC1 (stereo unspecified)	1.01	4.0	-1.0	63.0*	-1.0	-6.3
COc1cccc(-n2nnc3c(=O)n(CC(=O)N4CCC(C)CC4)cnc32)c1	1	-2.0	-2.0	1.0	-3.9	-3.4
CC1N=C2c3ccccc3N=C(SCc3cc(=O)n4ccccc4n3)N2C1=O (stereo unspecified)	1.04	8.0	7.0	4.0	1.1	-6.4
CC(C)c1cc(C(=O)Nc2cc(Cl)ccc2O)no1	3.81*	?	?	6.0	-19.3	-11.8
CC(=O)c1cccc(NC2c3ccccc3C(=O)N2Cc2ccc3c(c2)OCO3)c1 (stereo unspecified)	1.28	?	?	30.0*	-3.8	-2.0
COc1ccc(C2C(C(=O)c3cccs3)=C(O)C(=O)N2c2nnc(C)s2)cc1OC (stereo unspecified)	.	.	.	.	36.3*	26.8
Oc1cc(NCc2cccnc2)ccc1-c1nc2ccccc2o1	2.97*	?	?	4.0	-12.8	-12.0
Cc1oc(-c2ccc(Cl)cc2)nc1CN1CCC(C(=O)N2CCN(Cc3ccccc3)CC2)CC1	1.19	?	?	78.0*	-4.1	3.5
COc1cc(OC)cc(-c2nnc(Nc3nc4c(F)cccc4s3)o2)c1	1.1	6.7	-21.3	10.0	2.8	1.3
CC(C)OC(=O)c1nnn(-c2nonc2N)c1CN1CCc2ccccc2C1	1.29	?	?	6.0	42.8*	-10.2
Cc1cc2oc(C(=O)NC3CCS(=O)(=O)C3)c(C)c2cc1C (stereo unspecified)	1.11	-5.0	-19.0	12.0	48.4*	51.2*
Cn1c(N)c(C(=O)NCc2ccccc2)sc1=S	4.06*	?	?	3.0	-11.1	-13.4
O=C1C2ON(c3ccc(Cl)cc3)C(c3ccco3)C2C(=O)N1c1ccccc1 (stereo unspecified)	1.07	2.0	-26.0	2.0	-1.1	-2.4
COC(=O)c1ccc(/C(O)=C(\C#N)c2nc3ccccc3s2)cc1	2.68*	?	?	12.0	-5.4	-45.3
CCOC(=O)CCn1nc(-c2ccc(Cl)cc2)cc1N	1.01	4.0	-10.0	11.0	54.0*	51.3*
CCOC(=O)c1[nH]nc(N)c1NC(=O)c1ccc(Cl)cc1Cl	1.05	3.0	-25.5	12.0	-7.0	-2.4
SMILES	Jurkat autofluor	VLA-4 agonist	VLA-4 antagonist	Prostate diff	FPR binder	FPRL1 ligand
O=C(CN1CCN(Cc2ccc(Cl)cc2)C1=O)NCCN1CCCC1	0.8	?	?	11.0	3.3	1.2
CCOC(=O)Cn1c(=O)oc2cc(S(=O)(=O)Nc3cc(Cl)ccc3OC)ccc21	4.28*	?	?	4.0	-49.9	?
CCC(=O)NC(C)C(c1cccs1)N1CCN(c2ccccc2)CC1 (stereo unspecified)	0.96	2.0	-12.0	11.0	-3.9	47.4*
CCOc1ccccc1NC(=O)C1CCN(S(=O)(=O)c2cccc3cccnc23)CC1	0.86	6.0	9.0	7.0	0.5	-6.0
CCOC(=O)Cn1c(=O)oc2cc(S(=O)(=O)Nc3ccc(N(CC)CC)cc3C)ccc21	4.1*	?	?	12.0	-47.6	?
O=C(c1oc(=O)c2ccccc2c1-c1ccccc1)N1CCN(C2CCCCC2)CC1	1.14	-2.0	8.0	2.0	-1.6	-2.0
COc1ccc(-c2cn3cccnc3n2)cc1NC(=O)C1CCCC1	1.07	-4.0	-4.0	13.0	2.3	73.5*
N#Cc1c(C(F)(F)F)cc(-c2ccccc2)nc1SCc1nc(N)nc(N2CCOCC2)n1	8.65*	?	?	13.0	?	46.8*
Nc1nc(C2CC2)c(Sc2sc(N)nc2C2CC2)s1	1.08	1.0	-1.0	6.0	1.0	-5.0
C=CCOc1cccc(C2C(C(=O)c3ccco3)=C(O)C(=O)N2CCN2CCOCC2)c1 (stereo unspecified)	.	.	.	.	62.6*	-2.3
O=c1cc(N2CCN(Cc3ccccc3)CC2)[nH]c(=O)n1Cc1ccc(F)cc1	1.03	5.0	-9.0	20.0	6.3	4.3
Cc1nc2ccc(S(=O)(=O)NC(C(=O)N3CCC(C)CC3)C(C)C)cc2s1 (stereo unspecified)	1.07	1.0	11.0	10.0	-1.2	-1.0
COc1cccc(C2C(C(=O)c3cccs3)=C(O)C(=O)N2c2cc(C)on2)c1 (stereo unspecified)	.	.	.	.	12.1	5.3
COc1ccccc1N1CCN(CCCNC(=O)Nc2ccccc2C)CC1	0.95	1.0	-17.0	3.0	-16.5	-19.4
COc1ccc(-c2nc(N3CCCC3)nc3nn4c(C)cc(C)nc4c23)cc1	1.05	2.0	-11.0	8.0	3.9	-1.6
CCOc1ccc2nc(N3CCC(C(=O)N4CCN(c5ccccn5)CC4)CC3)sc2c1	1.29	-16.8	53.6*	12.0	2.7	11.6
COc1ccc(-n2nnc3c(SCC(=O)N4CCN(c5ccccc5)CC4)ncnc32)cc1	1.09	-4.0	13.0	2.0	-2.2	2.2
Clc1cccc(-c2nnc3sc(-c4ccccc4)nn23)c1	1.06	0.3	-19.3	32.0*	2.3	4.9
Cc1cc(=O)n2[nH]c(COc3ccccc3)nc2n1	1.1	-11.5	20.0	6.0	-14.5	-5.8
